# The list is not random: actives were taken first. Their share in the collection is about 8.1%.
# ELG1 repair inh – inhibitors of ELG1-dependent DNA repair in HEK293T cells | HEK293T ELG1-luciferase reporter, luminescence, 16 h; DNA damage induced by 5-fluorouridine | 330,000 tested, 2.3% active | Potency, µM (top dose mostly 46.1 µM), for the others: at the highest dose activity change, negative = inhibition, actives largely listed as inhibitors | AID 504467; also: % is scaled to controls: 0 for no effect and ±100 for the full control effect; nearly all actives have a fitted effect of over 55% in size
#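 HEK293T cells expressing luciferase-tagged ELG1 (2,000/well) received 5-Fluorouridine plus compound or DMSO for 16 hr at 37 °C. Luciferase was read by ONE-Glo luminescence after 30 min at room temperature.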
# KB-V1 cytotox – kills drug-selected multidrug resistant KB-V1 cells; KB-V1 MDR cells viability, CellTiter-Glo, 72 h; Potency, µM (titrated, usually from 46.1 µM), usual class: cytotoxic; 400,000 tested, 3.4% active; AID 1347076; also: % is scaled to controls: 0 for no effect and ±100 for the full control effect; nearly all actives have a fitted effect of over 60% in size
#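 KB-V1 MDR subline cells in DMEM (phenol-red free, 10% FBS) exposed to compounds in qHTS concentration series for 72 h at 37 degrees C. Viability read by CellTiter-Glo luminescence; concentration-effect curves fitted after normalization and correction.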
# KB-3-1 cytotox – KB-3-1 parental cell cytotoxicity | KB-3-1 viability, CellTiter-Glo ATP luminescence, 72 h | Potency, µM (top dose mostly 46.1 µM), actives largely listed as cytotoxic | AID 1347075 | 400,000 tested, 1.4% active; also: % is scaled to controls: 0 for no effect and ±100 for the full control effect; nearly all actives have a fitted effect of over 60% in size
#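 Using CellTiter-Glo luminescence, growth of non-resistant KB-3-1 adenocarcinoma cells is assessed 72 h after pin-tool compound addition at 37 °C. Normalized responses across the concentration series yield fitted curves.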
# SW480 rerep – DNA re-replication induction in SW480 cells; SW480 DNA re-replication, Hoechst DNA content imaging, 48 h; Potency, µM (titrated, usually from 46.1 µM), inactives show top-dose re-replication activation, hits mostly activators; 340,000 tested, 1.8% active; AID 624297; also: % of control where 0% means no effect; nearly all actives have a fitted effect of over 55% in size
#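 Treated cells incubate 48 hr (37 C, 5% CO2), are stained 40 min with Hoechst, and nuclear fluorescence is enumerated; a rise in nuclei with high DNA signal marks re-replication.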
# MCF10A rereplic – inducers of DNA re-replication in MCF 10A breast cells | AID 624296 | 350,000 tested, 2.9% active | Potency, µM (highest dose often 46.1 µM), for inactives: at the top dose activity, positive = re-replication, hits mostly activators | MCF 10A DNA re-replication, Hoechst nuclear intensity, 48 h; also: % of control where 0% means no effect; nearly all actives have a fitted effect of over 50% in size
# Numbers without * were called inactive; i = inactive; ? = inconclusive; · = no result shown; ! = repeats disagree. Calls follow the shape of the dose curve; as a rule, active = well fitted curve in the direction sought with a large enough effect; inconclusive = small, poorly fitted or top-dose-only effect, or another doubt; inactive = no such curve, though single readings can be large; an effect the other way counts as inactive or inconclusive. Potency is read from the fitted curve at half-maximal effect.
SMILES,ELG1 repair inh,KB-V1 cytotox,KB-3-1 cytotox,SW480 rerep,MCF10A rereplic
COc1cc(C(=O)Nc2cccc(S(=O)(=O)N3CCCC3)c2)cc(OC)c1C,29µM*,23µM*,?,1%,?
O=C(/C=C/c1c(F)cccc1Cl)c1ccc(O)cc1,18%,i,?,?,3.3µM*
C=CCOc1ccccc1C(=O)/C=C1/C(=O)Nc2ccccc21,1%,i,?,?,3.7µM*
CCOC(=O)c1c(C)[nH]c(-c2csc(N)n2)c1C,13%,i,?,?,16µM*
COC(=O)[C@@H](NC(=O)O[C@H]1C(=O)c2ccc(OC)cc2O[C@@H]1c1ccc2c(c1)OCO2)C(C)C,?,·,·,5%,18%
CN(Cc1ccccc1)C(CNS(=O)(=O)c1ccccc1)c1ccccc1 (stereo not given),·,i,i,·,·
O=C(NCCc1c[nH]c2ccccc12)c1ccc2c(c1)OCO2,?,i,i,-5%,11%
O=C(COC(=O)Cc1ccc(Br)cc1)NCc1ccccc1,·,i,i,·,·
COc1ccc2c(c1)C(=O)[C@@H](OC(=O)NCc1ccc3c(c1)OCO3)[C@H](c1ccc(OC)c(Br)c1)O2,18µM*,·,·,?,8%
COc1cc2c(cc1OC)C(c1c(Cl)cccc1Cl)=NCC2,·,?,21µM*,·,·
Cc1cc(NC(=O)c2c(Cl)cccc2Cl)no1,2%,i,i,-23%,-1%
Cc1ccc(-c2cc(NC(=O)CCl)n(-c3ccccc3)n2)cc1,0%,?,?,?,?
Cc1cc2ccccc2c[n+]1CC(=O)c1ccc(F)cc1,·,i,i,·,·
Cc1ccc(-n2nc(C)cc2Nc2ncc(Cl)cc2Cl)cc1,-1%,21µM*,i,?,?
O=C1NC(=Nc2cccnc2)S/C1=C/c1ccc(F)cc1,15%,?,?,?,7.3µM*
COc1cc(OC)c(NC(=O)C2CCCN(c3ncnc4c3nc3n4CCCCC3)C2)cc1Cl (stereo not given),·,i,i,·,·
CCCCOC(=O)Nc1ccccc1C(=O)N1CCCC1,11%,13µM*,i,?,?
CCOC(=O)c1sc2nc(C3CC3)cc(-c3ccc(F)cc3)c2c1N,0%,15µM*,i,18µM*,?
CCOC(=O)c1[nH]c2ccc(Br)cc2c1NC(=O)CCN1CCC(C(=O)OCC)CC1,?,?,?,?,26µM*
CC(C)(C)NC(=O)CSc1nsc(SCC(=O)NC(C)(C)C)c1C#N,9.2µM*,?,i,0%,13%
Cc1ccc2[nH]c(=O)c3cc(C(=O)N(C)c4ccc(C)c(C)c4)sc3c2c1,?,i,i,15µM*,4.1µM*
C[C@H](NC(=O)c1nc[nH]c1C(=O)NCCCCCNC(=O)OC(C)(C)C)C(=O)OC(C)(C)C,5.2µM*,23µM*,i,-7%,10%
COc1ccnc(CS(=O)c2nc3ccc(OC(F)F)cc3[nH]2)c1OC (stereo not given),·,·,·,1%,11%
COc1ccc2[nH]c(CN3CCC(CO)(CCOc4ccccc4)CC3)c(C)c2c1,?,?,i,-42%,21µM*
FC(F)(F)c1cccc(N2CCN(C3CC4CCC3C4)CC2)c1 (stereo not given),-6%,?,i,?,?
SMILES,ELG1 repair inh,KB-V1 cytotox,KB-3-1 cytotox,SW480 rerep,MCF10A rereplic
Cc1ccc(-n2c(-c3ccccc3)c[n+]3c2CCC3)cc1,1.6µM*,?,3.7µM*,1%,12%
CCOC(=O)C1CCN(C(=O)CN(C)S(=O)(=O)c2cc(C)ccc2OC)CC1,6%,23µM*,i,2%,1%
O=C(NCCO)c1cccc(-c2cnc3cccnn23)c1,·,i,i,·,·
Cc1ccc(C(=O)Nc2ccc(-c3nc4ccccc4o3)cc2)cc1Cl,·,i,i,·,·
CC(C)c1nc(N2CCN(C(=O)c3ccco3)CC2)c(C#N)c2c1COC(C)(C)C2,?,18µM*,?,24%,?
CCOc1ccc(C(=O)OCc2cc(=O)n3cc(C)sc3n2)cc1,·,i,i,·,·
CC(C)c1ccc(NC(=O)C2(C)Cc3c(-c4ccccc4)ccnc3O2)cc1 (stereo not given),·,i,i,·,·
O=C(O)c1cccc(N/N=C/C2=C(Cl)c3cc(Cl)ccc3SC2)c1,?,?,i,-1%,8.2µM*
COC(=O)c1ccccc1NC(=O)c1cc2nc(-c3ccc(OC)cc3)cc(C(F)(F)F)n2n1,·,i,i,·,·
CC1CCCN(C(=O)c2cccc(S(=O)(=O)Nc3cc(C(F)(F)F)ccc3Cl)c2)C1 (stereo not given),-10%,18µM*,i,-101%,?
CCOC(=O)Cc1csc(NC(=O)C(NC(=O)C2CCC(C)CC2)C(C)C)n1 (stereo not given),8.2µM*,?,i,6%,2%
CN(CCc1ccccc1)C(C(=O)Nc1ccc2c(c1)OCCO2)c1ccnc2ccccc12 (stereo not given),·,23µM*,?,·,·
COc1cnc(-c2ccccn2)nc1Oc1ccccc1Cl,?,i,i,-9%,3%
CC(=O)Nc1ccc(C(=O)N2CCCCC2c2cc(C(=O)NCc3ccc(F)cc3)no2)cc1 (stereo not given),·,i,i,·,·
Cc1ccc(NC(=O)c2nc[nH]c2C(=O)NCCCCCCNC(=O)c2[nH]cnc2C(=O)Nc2ccc(C)cc2)cc1,?,i,?,0%,-2%
c1ccc(-c2oc3ncnc(NCCCN4CCOCC4)c3c2-c2ccccc2)cc1,?,?,?,8%,?
CCC(=O)NC(c1ccc(OC)cc1)c1cc(Cl)c2cccnc2c1O (stereo not given),-6%,i,?,0.52µM*,11%
CCN(CC)S(=O)(=O)c1cc(C(=O)Nc2cccnc2Cl)ccc1Cl,-6%,?,i,-6%,4%
O=C(NC1CCCC1)c1ccccc1-c1ccccc1,-6%,15µM*,i,0%,-32%
CC(C)C[C@H](NC(=O)c1[nH]cnc1C(=O)N[C@@H](C)c1ccccc1)C(=O)OCc1ccccc1,?,?,i,-8%,?
Cc1nnc2c3ccccc3nc(N3CCN(c4cccc(Cl)c4)CC3)n12,·,?,i,·,·
O=S(=O)(c1ccccc1C(F)(F)F)N1CCN(c2nc(-c3ccccc3)nc3ccccc23)CC1,·,i,?,·,·
COc1cccc(N/C(N)=N/c2nc(CSc3ccccn3)cc(=O)[nH]2)c1,-11%,·,·,·,·
